Screening data deposited in PubChem by several laboratories.
MMP-13 inhibitor: human MMP13 inhibitors, primary screen, biochemical, FRET peptide cleavage; Collagenase 3 (Homo sapiens), P45452; MMP-13 fTHP FRET cleavage, Mca fluorescence; inhibition, % at 4 µM; 0.07% of 65,000 active; AID 570, 2006;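 active = inhibition above the mean of compound-free control plate wells plus 3 SD, cut at about 14% in these data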;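 also: 0% = DMSO wells and 100% = wells with reference MMP-13 inhibitor after basal subtraction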
M1 agonist: M1 muscarinic receptor agonists, primary screen, CHO-M1 cells, Fluo-4 calcium, agonist mode; Muscarinic acetylcholine receptor M1; Fluo-4 calcium fluorescence; stronger effect = higher value; B-score at 10 µM; 3% of 64,000 active;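 active = fluorescence rise, raw or as B-score row- and column-corrected plate score, outside the 99.7% band of its plate's samples, either direction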
Hsp90 block: tumor Hsp90 inhibitors, primary screen, cell lysate, fluorescence polarization, NCI-N417 lysate; Cy3B-geldanamycin FP displacement; inhibition, % at 30 µM; 0.35% of 64,000 active;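 active = inhibition above 50%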;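 also: 0% = tracer plus lysate wells and 100% = tracer alone without lysate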
Cdc25B inh: inhibitors of Cdc25B phosphatase catalytic domain, primary screen, biochemical, OMFP fluorescence; M-phase inducer phosphatase 2 (Homo sapiens), P30305; 0.1% of 65,000 active; recombinant Cdc25B, OMFP fluorescence Ex485/Em525; inhibition, %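 (compounds tested at 10 µM final in the well)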; in the data active = inhibition above about 50%
Target sequence (P30305 whole entry, looked up, the tested form may be a part): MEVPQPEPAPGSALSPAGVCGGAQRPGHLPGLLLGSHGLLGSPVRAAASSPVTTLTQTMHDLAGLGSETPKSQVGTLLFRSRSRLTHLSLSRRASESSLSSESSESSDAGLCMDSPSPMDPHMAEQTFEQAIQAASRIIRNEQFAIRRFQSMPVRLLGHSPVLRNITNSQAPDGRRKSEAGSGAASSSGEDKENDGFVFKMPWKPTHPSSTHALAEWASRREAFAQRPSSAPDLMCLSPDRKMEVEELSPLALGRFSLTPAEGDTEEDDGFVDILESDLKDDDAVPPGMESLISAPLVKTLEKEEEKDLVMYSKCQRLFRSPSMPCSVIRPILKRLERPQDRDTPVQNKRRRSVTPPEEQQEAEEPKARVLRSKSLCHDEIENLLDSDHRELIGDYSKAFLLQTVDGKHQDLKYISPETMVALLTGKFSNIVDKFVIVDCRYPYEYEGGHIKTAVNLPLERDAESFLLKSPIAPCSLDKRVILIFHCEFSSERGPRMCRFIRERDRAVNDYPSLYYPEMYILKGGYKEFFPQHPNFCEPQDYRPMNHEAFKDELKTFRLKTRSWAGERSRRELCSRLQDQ
M1 antagonist: antagonists of rat M1 muscarinic receptor | Muscarinic acetylcholine receptor M1 (Rattus norvegicus), P08482 | CHO-M1 cells, Fluo-4 calcium, ACh EC80 antagonist mode; stronger effect = lower value | B-score at 10 µM | 3.4% of 64,000 active | AID 628, 2007;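 active = calcium fluorescence response, raw or row-and-column corrected B-score, differing from the plate sample mean either way at a set confidence level, mostly lower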
MKP-1 inh: MKP-1 phosphatase inhibitors, primary screen, biochemical, in vitro; inhibition, %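 (compounds tested at a single concentration somewhere between 10 and 100 µM)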; Dual specificity protein phosphatase 1 (Homo sapiens), P28562; 0.15% of 65,000 active; recombinant MKP-1, OMFP hydrolysis fluorescence;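 active = inhibition above about 50%, limit read from the data; inconclusive = inhibition over screen mean plus 3 SD, below that limit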;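 also: 0% = DMSO max control wells and 100% = wells with enzyme stopped by NaOH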
M1 agonist conf: rat M1 muscarinic receptor agonists, confirmation, CHO-M1 cells, Fluo-4 calcium, duplicate retest. shares compounds with M1 agonist. Fluo-4 calcium fluorescence, agonist mode; actives lie on both sides. fluorescence change (max-min) at 10 µM. 19% of 1,700 active;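 active = fluorescence change differs from the solvent-only DMSO control mean at a set confidence level in both duplicate runs; inconclusive = differs from solvent-only control mean in just one of two runs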;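 also: an EC20 dose of acetylcholine follows compound addition during the same imaging run; raw fluorescence intensity difference in instrument units with no normalization to controls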
M4 agonist ctr: agonist activity at rat M4 receptor, confirmation, counter-screen for M1 allosteric modulator project, cell-based, agonist mode. shares compounds with M1 agonist. CHO M4/Gqi5 cells, Fluo-4 calcium fluorescence; actives lie on both sides. fluorescence change (max-min) at 10 µM. 9% of 1,700 active;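 active = fluorescence change differing from the plate's solvent-only control wells at 99.7% confidence in both duplicates, whether higher or lower; inconclusive = differs from solvent controls in only one of two duplicates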
* marks the source's active call; other numbers are inactive results; ? = inconclusive; / = not tested or not shown. The list is not random: actives were taken first. Their share in the collection is about 6.1%.

SMILES	MMP-13 inhibitor	M1 agonist	Hsp90 block	Cdc25B inh	M1 antagonist	MKP-1 inh	M1 agonist conf	M4 agonist ctr
CN1C(=S)SC(C)(C)C1(C)NO (configuration not stated)	5	-0.08	-2	-3	-0.048	18	/	/
O=C(Nc1ccccc1N1CCN(C(=O)c2ccc(Cl)cc2)CC1)c1cc2ccccc2o1	-1	4.6*	-8	-2	2.8*	7	-20	?
Cc1cc(C)n(C(=O)c2ccc(C)c(S(=O)(=O)N3CCCC3)c2)n1	6	0	-8	-5	1.7	-9	/	/
CC12CCC(C(=O)NCc3ccco3)(OC1=O)C2(C)C (configuration not stated)	5	0.32	-2	0	0.27	2	/	/
Cc1oc(-c2ccc(Cl)cc2)nc1CN1CCC(C(=O)N2CCc3ccccc3C2)CC1	2	5.7*	-1	-27	-3.7*	12	?	-72
Cc1cccc(N2C(=O)c3cccc4c(N(C)CCO)ccc(c34)C2=O)c1	-15	351*	1	2	-14*	10	1544*	1425*
CC1=[N+]([O-])C(C)(C)C(C)N(O)C1=O (configuration not stated)	-1	-0.4	-6	-1	-0.47	-14	/	/
O=C(Cc1nc2ccccc2s1)c1ccc(O)cc1O	-8	-1.8*	2	9	0.24	-3	4.5	4.1
O=C(OCC(=O)N1CCN(C(=O)c2ccco2)CC1)c1sc2ccccc2c1Cl	-2	-0.15	/	-5	0.25	6	/	/
CCOC(=O)C1CCCN(C(=O)Cn2sc3nc(C)cc(C)c3c2=O)C1 (configuration not stated)	-8	5.9*	-1	-5	0.71	2	25	-35
CCn1nc(NC(=O)c2cccnc2)c2cc3ccccc3nc21	0	5*	-1	-23	-0.096	-13	-30*	-92*
COc1ccc(C(=O)Nc2ccncc2)cc1OC	-3	-0.16	-1	-4	0.23	3	/	/
CCN1C(=O)/C(=C/N2CC(C)CC(C)C2)SC1=S (configuration not stated)	2	-1.1	4	-5	-0.96	-19	/	/
O=C(Nc1cccc(F)c1)c1cccnc1N1CCOCC1	-5	-0.35	-4	11	0.096	-6	/	/
Cc1ccc(C)c(N2CCN(C(=O)CCS(=O)(=O)c3cccc4nonc34)CC2)c1	0	-0.083	/	-2	-0.78	7	/	/
O=C1c2ccccc2-c2onc3ccc(NCc4ccco4)c1c23	0	183*	50*	-22	-0.005	-3	624*	1149*
C=CCn1c(SCc2nc(N)nc(N3CCCCC3)n2)nnc1-c1ccco1	-2	-0.19	-3	-15	0.1	3	/	/
Cc1ccc(-c2noc(CN3C(C)CCCC3C)n2)cc1 (configuration not stated)	0	0.62	2	-8	-1.2	-11	/	/
Nc1c(S(=O)(=O)c2ccccc2)c2nc3ccccc3nc2n1Cc1ccco1	-260	2.9*	/	5	0.058	17	24	-40
CCOC(=O)N1CCN(S(=O)(=O)c2cccs2)CC1	-2	-0.055	-1	-7	-0.13	1	/	/
O=C1CN(C(=O)c2ccc(Br)o2)C(c2ccc(F)cc2)c2cc(Cl)ccc2N1 (configuration not stated)	1	2.8*	0	3	-0.84	-13	-15	?
